Source: PubChem BioAssay (National Center for Advancing Translational Sciences (NCATS))
The list is not random: actives were taken first. Their share in the collection is about 12%.
HP1b binding inh: HTS for Inhibitors of HP1-beta Chromodomain Interactions with Methylated Histone Tails; Chromobox protein homolog 1 (Homo sapiens), P83916; AlphaScreen HP1-beta / biotin-H3K9me3 peptide binding; Potency, µM (highest dose often 114 µM), inactives show at the highest dose activity change, negative = inhibition, actives largely listed as inhibitors; 0.56% of 390,000 active; note: nearly all actives have a fitted effect of over 70% in size
Target sequence (P83916 whole entry, looked up): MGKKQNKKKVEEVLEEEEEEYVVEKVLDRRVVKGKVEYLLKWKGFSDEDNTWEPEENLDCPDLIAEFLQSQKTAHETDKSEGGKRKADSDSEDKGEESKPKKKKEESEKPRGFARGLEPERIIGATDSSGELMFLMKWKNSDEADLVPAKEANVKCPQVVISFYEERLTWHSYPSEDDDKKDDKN
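AlphaScreen: HP1-beta (50 nM) preformed 30 min with biotin-H3(1-18)K9me3 peptide (50 nM) in PBS pH 7.4, 0.01% Tween-20. Compound added for 30 min at RT, then streptavidin donor/nickel chelate acceptor beads (10 ug/mL) for 30 min.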
Sfp inh: qHTS Assay for Inhibitors of Bacillus subtilis Sfp phosphopantetheinyl transferase (PPTase). Biochemical Sfp PPTase activity, qHTS. 4'-phosphopantetheinyl transferase ffp (Bacillus subtilis), Q9F4F7. 3.5% of 310,000 active. AID 1490, 2009. Potency, µM, inactives show largest response in the series, negative = inhibition, actives largely listed as inhibitors;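 note: the enzyme is Sfp with the accession as filed and its product quenches rhodamine fluorescence; 0% = enzyme reaction without inhibitor and -100% = no enzyme wells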
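Buffer: 50 mM Hepes-Na pH 7.6, 10 mM MgCl2, 0.01% Nonidet P-40, 0.01% BSA. Enzyme 15 nM, pre-exposed to compound 15 min; substrates then added and fluorescence change tracked over 30 min.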
BAZ2B block: qHTS Assay for Inhibitors of BAZ2B | Bromodomain adjacent to zinc finger domain protein 2B (Homo sapiens), Q9UIF8 | AlphaScreen BAZ2B-H3K14Ac peptide displacement | Potency, µM (top dose mostly 114 µM), inactives show top-dose activity change, negative = inhibition, actives largely listed as inhibitors | 4.4% of 360,000 active | AID 504333, 2011; note: % is set by controls: 0 for no effect and ±100 for the full control effect; nearly all actives have a fitted effect of over 60% in size
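BAZ2B 50 nM plus b-H3(5-23)K14Ac 50 nM, PBS pH 7.4/0.01% Tween-20, 30 min RT; compound added (max 110 uM), 30 min RT; streptavidin donor/Ni-chelate acceptor beads 10 ug/mL final, 20 min dark; AlphaScreen read.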
G9a block: qHTS Assay for Inhibitors of Histone Lysine Methyltransferase G9a. G9a H3K9 monomethylation, AlphaScreen, 2 h. Potency, µM (highest dose often 102 µM), for inactives: at the top dose activity, negative = inhibition, usual class: inhibitors. 8.8% of 350,000 active; note: % is set by controls: 0 for no effect and ±100 for the full control effect; nearly all actives have a fitted effect of over 75% in size
Target sequence (Q96KQ7 913-1193 limits assumed): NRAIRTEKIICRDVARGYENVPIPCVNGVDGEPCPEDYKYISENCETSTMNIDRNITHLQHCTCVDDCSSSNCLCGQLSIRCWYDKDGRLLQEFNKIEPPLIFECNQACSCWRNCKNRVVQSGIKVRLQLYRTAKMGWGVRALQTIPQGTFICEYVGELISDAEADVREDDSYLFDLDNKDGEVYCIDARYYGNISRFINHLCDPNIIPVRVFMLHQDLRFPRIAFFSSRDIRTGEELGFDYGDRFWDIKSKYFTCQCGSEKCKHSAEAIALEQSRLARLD
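Compounds were preincubated with 20 nM G9a for 15 min, after which biotinylated H3K9 peptide (500 nM) and SAM (20 uM) started a 2 h room-temperature reaction. Monomethylated product was quantified by antibody-based AlphaScreen chemiluminescence.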
L3MBTL1 block: qHTS Assay for the Inhibitors of L3MBTL1. 0.66% of 230,000 active. Potency, µM (highest dose often 57.1 µM), without a hit: at the highest dose activity, negative = inhibition, hits mostly inhibitors. AlphaScreen L3MBTL1–H3K9me1 peptide binding. Lethal(3)malignant brain tumor-like protein 1 (Homo sapiens), Q9Y468; note: % is set by controls: 0 for no effect and ±100 for the full control effect; nearly all actives have a fitted effect of over 60% in size
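First, the protein-peptide complex forms for 30 min at room temperature (L3MBTL1 50 nM, biotinylated H3K9me1 peptide 75 nM). Next, compounds are pin-transferred and incubated 30 min. Finally, AlphaScreen beads are added and read after 30 min.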
JMJD2A Tudor: qHTS Assay for Inhibitors of JMJD2A-Tudor Domain; AID 504339, 2011; Lysine-specific demethylase 4A (Homo sapiens), O75164; Potency, µM (highest dose often 114 µM), for inactives: top-dose activity change, negative = inhibition, most hits filed as inhibitors; AlphaScreen JMJD2A-Tudor / H3K4me3 peptide binding; 4.4% of 390,000 active; note: % is set by controls: 0 for no effect and ±100 for the full control effect; nearly all actives have a fitted effect of over 50% in size
An asterisk follows results filed as active; ? = inconclusive; nt = no result shown; [ ] = dose if it differs, or a comment. Calls come from the whole dose curve; as a rule, active = well fitted curve in the direction sought with a large enough effect; inconclusive = small, poorly fitted or top-dose-only effect, or another doubt; inactive = no such curve, though single readings can be large; an effect the other way counts as inactive or inconclusive. Potency is the fitted concentration of half-maximal effect.

SMILES	HP1b binding inh	Sfp inh	BAZ2B block	G9a block	L3MBTL1 block	JMJD2A Tudor
COC(=O)[C@]1(Cc2ccccc2)N[C@H](CN(C)S(=O)(=O)c2ccc(C)cc2)[C@@H]2C(=O)N(Cc3ccccc3)C(=O)[C@@H]21	86.0%	nt	nt	nt	-3.1%	-15.8%
Cc1cn([C@H]2C[C@H](O)[C@@H](CCC(=O)NCc3ccccc3)O2)c(=O)[nH]c1=O	30.1%	nt	nt	nt	nt	-14.4%
C=CCc1c(C)nc2c(C)cccc2c1SC(=N)N	65.0%	56.2µM*	-1.8%	nt	10.6%	18.3%
CCc1ccc(NC(=O)C(Cc2ccccc2)NS(=O)(=O)c2ccc3c(c2)CCN3C(C)=O)cc1 (stereo not given)	45.6%	nt	nt	-1.1%[59 µM]	nt	-12.3%
Cc1onc(-c2ccccc2)c1C(=O)OCC(=O)N(C)c1ccccc1	41.5%	nt	nt	nt	5.2%	-9.6%
CC(NC(=O)c1ccccc1)C(=O)NNC(=O)c1ccccc1Cl (stereo not given)	23.5%	nt	-3.5%	12.9%[12.7 µM]	2.8%	-15.5%
Cc1c(O)ccc(C(=O)CN2CCN(c3ccc(F)cc3)CC2)c1O	-4.7%[57 µM]	10.3%	-35.5%	44.7µM*	nt	-32.6%
CNC(=S)N/N=C(\C)c1cccc([N+](=O)[O-])c1	-7.7%	56.2µM*	50.1µM*	?	-5.4%	-23.3%
COc1ccc(C)cc1NCc1cccc(OC)c1OC	?	-19.9%	44.7µM*	7.94µM*	-9.4%	6.31µM*
CN(C)CCn1c2c(c(SCC(=O)Nc3ccc(F)cc3F)nc1=O)CCC2	34.3%	nt	-0.7%	-2.1%[59 µM]	nt	-15.3%
O=C(O)c1ccc(N=Nc2c(O)[nH]c3cc(Cl)ccc23)cc1	10.5%	-27.9%	-38.8%	23.4%[59 µM]	nt	-23.2%
Cc1ccc(-c2nn3c(=O)cc(CN4CCN(C(=O)c5ccc(C(C)(C)C)cc5)CC4)nc3s2)cc1	22.4%[57 µM]	nt	4.3%	-1.9%[59 µM]	nt	1.0%
CCc1cccc2c(C(=O)CSc3nnc(-c4ccncc4)n3C)c[nH]c12	31.6%	?	-32.9%	31.6µM*	-10.1%	-9.1%
Cc1ccc(NNS(=O)(=O)c2ccc(C)cc2)cc1	?	39.8µM*	20µM*	0.794µM*	5.1%	3.16µM*
N#CCCN(C(=S)NC(=O)C1CCCCC1)c1ccccc1F	25.2%	nt	nt	nt	7.2%	3.4%
CC(C)OC(=O)CSc1nnc(-c2cnccn2)n1Cc1ccco1	22.6%	-6.3%	?	-35.9%[59 µM]	nt	-21.5%
O=C(NC(=S)Nc1cc([N+](=O)[O-])ccc1O)c1cccnc1	5.7%	-63.3%	2.3%	11.2µM*	55.8%	-4.1%
COc1ccc(CN2C(=O)c3cccnc3C2Nc2cc(Cl)c(OC)cc2OC)cc1 (stereo not given)	?	-27.4%	50.1µM*	44.7µM*	?	35.5µM*
CCC(C)Nc1nc(Cl)nc(N(C#N)CN2C(=O)c3ccccc3S2(=O)=O)n1 (stereo not given)	18.1%	2.4%	-32.4%	?	-6.6%	?
N#CC1=C(N)NC(SCC(=O)O)=C(C#N)C12CCCC2	8.8%	56.2µM*	10.4%	35.5µM*	-4.2%	-14.3%
Cc1ccc(-n2c(=S)[nH]c3c(oc4ccccc43)c2=O)cc1C	12.4%	-14.1%	10.7%	79.4µM*	2.7%	-0.3%
CSCCC(NC(=O)c1cc(S(=O)(=O)N2CCOCC2)ccc1C)c1nc2ccccc2[nH]1 (stereo not given)	28.2%	nt	nt	nt	nt	-14.7%
Cc1ccc(NC2=NCC(=O)N2Cc2cccs2)cc1C	60.6%	6.3%	79.4µM*	-50.1%	-2.4%	-8.2%
COc1ccc(C(=O)/C=C/C(=O)N(CC(=O)NC2CCCCC2)Cc2ccccc2OC)c(O)c1	26.2%	3.16µM*	-28.7%	17.8µM*	-3.6%	-14.2%[57.1 µM]
N#CC1=C(N)NC(SCC(=O)Nc2ccccc2)=C(C#N)C12CCCC2	3.7%	3.8%	6.9%	22.8%[59 µM]	-3.2%	-27.5%
CC1CCc2c(sc(/N=C/c3cccnc3)c2C(N)=O)C1 (stereo not given)	18.6%	50.1µM*	-4.6%	-25.2%[12.7 µM]	-4.7%	-6.1%
O=C(COc1ccccc1F)N1N=C(c2cccs2)CC1c1ccco1 (stereo not given)	-24.5%	nt	?	50.1µM*	-28.3%	14.1µM*
C[C@@H](C(=O)Nc1ccc2ccccc2c1)[C@@H]1C[C@@]1(C)[C@@H](NC(=O)c1cnccn1)c1ccccc1	38.1%	6.6%	-5.5%	50.1µM*	-12.3%	-11.4%
